From PubChem BioAssay AID1159580 (chemical genetic matrix, 2015)
In all, about 5,500 compounds went through this assay and about 2,000 (36%) were called active. Inconclusive results (about 18%) are left out. Rule as the data show it: active = normalized growth mostly below about 0.91 (no sharp cut-off); inconclusive = no clear call, values can overlap the other calls; inactive = mostly above about 0.92. This is one part of the list.

Experiment: chemical genetic growth profiling, strain panel (AID 1159580);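 also: tested at 20 µM; growth read once vehicle control cultures reached saturation at 30 °C; 1 = growth at the plate median or of vehicle wells; lower values mean less growth of the strain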
Conditions: growth OD

Measured: normalized growth

Cc1cc(-c2ccccc2)nnc1NCCN1CCOCC1
inactive: S. cerevisiae deletion strains, locus YJR075W, strain HOC1, hits give low values 0.997 | S. cerevisiae deletion strains, locus YKL009W, strain mrt4, hits give low values 1.08 | S. cerevisiae deletion strains, locus YKL068W, hits give low values 0.969 | S. cerevisiae deletion strains, locus YKL085W, strain MDH1 (second series), hits give low values 1 | S. cerevisiae deletion strains, locus YKL085W, strain MDH1, hits give low values 1 | S. cerevisiae deletion strains, locus YKL160W, strain elf1, hits give low values 0.966 | S. cerevisiae deletion strains, locus YKL190W, strain CNB1, hits give low values 1 | S. cerevisiae deletion strains, locus YKR001C, strain vps1, hits give low values 0.98 | S. cerevisiae deletion strains, locus YKR026C, strain gcn3, hits give low values 0.995 | S. cerevisiae deletion strains, locus YKR091W, strain srl3, hits give low values 0.995 | S. cerevisiae deletion strains, locus YLL001W, strain dnm1, hits give low values 0.976 | S. cerevisiae deletion strains, locus YLL026W, hits give low values 0.992 | S. cerevisiae deletion strains, locus YLL041C, strain sdh2, hits give low values 0.988 | S. cerevisiae deletion strains, locus YLR027C, strain aat2, hits give low values 0.989 | S. cerevisiae deletion strains, locus YLR039C, strain RIC1, hits give low values 0.999 | S. cerevisiae deletion strains, locus YLR058C, strain SHM2, hits give low values 1.01 | S. cerevisiae deletion strains, locus YLR102C, strain apc9, hits give low values 0.968 | S. cerevisiae deletion strains, locus YLR113W, strain HOG1, hits give low values 0.964 | S. cerevisiae deletion strains, locus YLR221C, strain rsa3, hits give low values 0.989 | S. cerevisiae deletion strains, locus YLR258W, strain gsy2, hits give low values 0.995 | S. cerevisiae deletion strains, locus YLR262C, strain YPT6 (second series), hits give low values 0.98 | S. cerevisiae deletion strains, locus YLR262C, strain YPT6, hits give low values 1.04 | S. cerevisiae deletion strains, locus YLR268W, strain sec22, hits give low values 0.946 | S. cerevisiae deletion strains, locus YLR320W, strain mms22, hits give low values 0.984 | S. cerevisiae deletion strains, locus YLR330W, strain CHS5, hits give low values 0.999 | S. cerevisiae deletion strains, locus YLR342W, strain FKS1 (second series), hits give low values 1.07 | S. cerevisiae deletion strains, locus YLR342W, strain FKS1, hits give low values 0.983 | S. cerevisiae deletion strains, locus YLR357W, strain rsc2, hits give low values 0.975 | S. cerevisiae deletion strains, locus YLR370C, strain arc18, hits give low values 0.986 | S. cerevisiae deletion strains, locus YLR371W, strain rom2, hits give low values 0.967 | S. cerevisiae deletion strains, locus YLR384C, strain iki3, hits give low values 0.976 | S. cerevisiae deletion strains, locus YLR418C, strain cdc73, hits give low values 0.998 | S. cerevisiae deletion strains, locus YML016C, strain PPZ1, hits give low values 1.02 | S. cerevisiae deletion strains, locus YML032C, strain rad52, hits give low values 0.974 | S. cerevisiae deletion strains, locus YML120C, strain ndi1, hits give low values 0.972 | S. cerevisiae deletion strains, locus YML124C, strain tub3, hits give low values 0.978 | S. cerevisiae deletion strains, locus YMR058W, strain fet3, hits give low values 0.988 | S. cerevisiae deletion strains, locus YMR078C, strain ctf18, hits give low values 0.978 | S. cerevisiae deletion strains, locus YMR125W, strain sto1, hits give low values 0.972 | S. cerevisiae deletion strains, locus YMR129W, hits give low values 0.989 | S. cerevisiae deletion strains, locus YMR205C, strain PFK2, hits give low values 0.965 | S. cerevisiae deletion strains, locus YMR223W, strain ubp8, hits give low values 1.02 | S. cerevisiae deletion strains, locus YMR231W, strain pep5, hits give low values 0.998 | S. cerevisiae deletion strains, locus YMR263W, strain SAP30, hits give low values 0.997 | S. cerevisiae deletion strains, locus YMR307W, strain GAS1, hits give low values 1.04 | S. cerevisiae deletion strains, locus YNL067W, strain RPL9B, hits give low values 0.985 | S. cerevisiae deletion strains, locus YNL071W, strain lat1, hits give low values 0.987 | S. cerevisiae deletion strains, locus YNL128W, strain TEP1, hits give low values 0.995 | S. cerevisiae deletion strains, locus YNL153C, strain GIM3, hits give low values 1.01 | S. cerevisiae deletion strains, locus YNL183C, strain NPR1, hits give low values 0.931 | S. cerevisiae deletion strains, locus YNL209W, strain ssb2, hits give low values 0.991 | S. cerevisiae deletion strains, locus YNL233W, strain BNI4, hits give low values 1.01 | S. cerevisiae deletion strains, locus YNL248C, strain rpa49, hits give low values 0.985 | S. cerevisiae deletion strains, locus YNL250W, strain rad50, hits give low values 0.98 | S. cerevisiae deletion strains, locus YNL271C, strain bni1, hits give low values 0.968 | S. cerevisiae deletion strains, locus YNL298W, strain CLA4, hits give low values 0.977 | S. cerevisiae deletion strains, locus YNL307C, strain MCK1, hits give low values 0.993 | S. cerevisiae deletion strains, locus YNL322C, strain KRE1 (second series), hits give low values 0.981 | S. cerevisiae deletion strains, locus YNL322C, strain KRE1, hits give low values 0.994 | S. cerevisiae deletion strains, locus YNR049C, strain mso1, hits give low values 0.982 | S. cerevisiae deletion strains, locus YNR052C, strain pop2, hits give low values 0.973 | S. cerevisiae deletion strains, locus YOL006C, strain TOP1, hits give low values 0.959 | S. cerevisiae deletion strains, locus YOL012C, strain htz1 0.852 | S. cerevisiae deletion strains, locus YOL147C, strain pex11, hits give low values 0.977 | S. cerevisiae deletion strains, locus YOR001W, strain rrp6, hits give low values 0.986 | S. cerevisiae deletion strains, locus YOR061W, strain CKA2, hits give low values 1.01 | S. cerevisiae deletion strains, locus YOR069W, strain VPS5, hits give low values 1.01 | S. cerevisiae deletion strains, locus YOR070C, strain gyp1, hits give low values 0.993 | S. cerevisiae deletion strains, locus YOR080W, strain dia2, hits give low values 0.987 | S. cerevisiae deletion strains, locus YOR083W, strain WHI5, hits give low values 0.968 | S. cerevisiae deletion strains, locus YOR106W, strain vam3, hits give low values 0.961 | S. cerevisiae deletion strains, locus YOR136W, strain idh2, hits give low values 0.978 | S. cerevisiae deletion strains, locus YOR144C, strain elg1, hits give low values 0.967 | S. cerevisiae deletion strains, locus YOR184W, strain ser1, hits give low values 0.982 | S. cerevisiae deletion strains, locus YOR231W, strain MKK1, hits give low values 0.971 | S. cerevisiae deletion strains, locus YOR265W, strain rbl2, hits give low values 0.995 | S. cerevisiae deletion strains, locus YOR270C, strain vph1, hits give low values 0.965 | S. cerevisiae deletion strains, locus YOR290C, strain snf2, hits give low values 0.991 | S. cerevisiae deletion strains, locus YOR316C, strain cot1, hits give low values 0.953 | S. cerevisiae deletion strains, locus YPL051W, strain arl3, hits give low values 0.985 | S. cerevisiae deletion strains, locus YPL055C, strain LGE1, hits give low values 1 | S. cerevisiae deletion strains, locus YPL078C, strain atp4, hits give low values 0.989 | S. cerevisiae deletion strains, locus YPL106C, strain sse1, hits give low values 0.959 | S. cerevisiae deletion strains, locus YPL240C, strain hsp82, hits give low values 1 | S. cerevisiae deletion strains, locus YPL241C, strain CIN2, hits give low values 1.01 | S. cerevisiae deletion strains, locus YPL256C, strain CLN2, hits give low values 0.945 | S. cerevisiae deletion strains, locus YPR119W, strain clb2, hits give low values 0.98 | S. cerevisiae deletion strains, locus YPR141C, strain kar3, hits give low values 0.971 | S. cerevisiae deletion strains, locus YPR163C, strain tif3, hits give low values 0.982 | S. cerevisiae deletion strains, locus YPR167C, strain met16, hits give low values 0.97 | S. cerevisiae deletion strains, strain wtn01, hits give low values 0.982 | S. cerevisiae strains, strain wild type, hits give low values 1.01
